Only some compounds are listed: those with a hit (about 2.4% of all), similar ones and a draw of the others.
CHO-K1 Ca antag – counter-screen for M1 antagonists: effect in parental CHO-K1 cells; inhibition, % at 3 µM; ATP-induced calcium, Fluo-8 fluorescence; 0.6% of 360,000 active; AID 602250;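 active = inhibition above a per-plate cutoff, the plate's mean sample inhibition plus 3 SD, cut at about 24% in these data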
CHRM1 PAM – human CHRM1 positive allosteric modulation. 0.088% of 360,000 active. P11229. AID 588819. activation, % at 3 µM. CHO-K1 hM1, Fluo-8 calcium fluorescence, ACh EC20; 0% = ACh EC20, 100% = maximal ACh; in the data active = activation above about 19%, passing the limit was not always enough
Target sequence (P11229 whole entry, looked up): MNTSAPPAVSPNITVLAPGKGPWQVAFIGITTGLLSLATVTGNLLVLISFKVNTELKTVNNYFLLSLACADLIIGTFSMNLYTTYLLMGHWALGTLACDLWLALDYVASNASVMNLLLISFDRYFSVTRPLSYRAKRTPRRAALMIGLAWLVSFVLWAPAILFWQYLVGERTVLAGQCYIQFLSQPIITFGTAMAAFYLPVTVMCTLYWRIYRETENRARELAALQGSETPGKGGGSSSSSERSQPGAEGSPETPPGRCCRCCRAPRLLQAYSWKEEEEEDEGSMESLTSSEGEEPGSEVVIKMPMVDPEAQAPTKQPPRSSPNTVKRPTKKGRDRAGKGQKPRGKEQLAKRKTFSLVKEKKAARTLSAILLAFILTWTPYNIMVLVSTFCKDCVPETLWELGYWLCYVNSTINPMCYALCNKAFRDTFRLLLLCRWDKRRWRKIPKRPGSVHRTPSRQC
CHRM1 antagonist – antagonists of human M1 muscarinic receptor; P11229; CHO-K1 hM1, Fluo-8 calcium fluorescence, ACh EC80 antagonist; inhibition, % at 3 µM; 1.3% of 360,000 active; AID 588852;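 active = percent inhibition above its own plate's cutoff, namely the mean of that plate's compound wells plus 3 SD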;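 note: peak over basal fluorescence ratio during 140 s after agonist addition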
M1 ag – activates human CHRM1 receptor. P11229. CHO-K1 hM1, Fluo-8 calcium fluorescence, agonist mode; 0% DMSO, 100% acetylcholine EC100. activation, % at 3 µM. 0.33% of 360,000 active. AID 588814;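 active = activation above the run's mean compound activation plus 3 SD, cut at about 16% in these data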;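 note: peak over basal fluorescence ratio within a 140 s kinetic read after compound addition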
CHO-K1 Ca PAM – counter-screen for M1 PAMs: effect in parental CHO-K1 cells | ATP EC20, Fluo-8 calcium fluorescence; 0% at ATP EC20, 100% at ATP max | activation, % at 3 µM | 0.02% of 360,000 active | AID 602247;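 active = activation above the run cutoff, the mean activation of all test compounds plus 3 SD, cut at about 40% in these data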;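 note: peak over basal fluorescence ratio in a 140 s read after ATP addition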
CHO-K1 Ca ag – M1 agonist counterscreen hit in parental CHO-K1 cells; Fluo-8 calcium fluorescence; scaled to maximal ATP response, vehicle zero; activation, % at 3 µM; 0.48% of 360,000 active; in the data active = activation above about 15%;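 note: untransfected CHO-K1 host cells lacking M1 receptor as counterscreen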
Each line names hits and unclear results; the compound was inactive in the other large screens; ! = repeats disagree.

CC(=O)N1N=C(c2cccnc2)OC1c1ccccc1Cl (stereo not given)	CHO-K1 Ca ag 16.1
OC(c1ccccc1)(c1ccccc1)C1CN2CCC1CC2 (stereo not given)	CHRM1 antagonist 98.1
CCCN1CCC(NC2CCC(O)CC2)CC1 (stereo not given)	none
CCC(c1ccc(C)cc1)N1C(=O)C2C3CCC(O3)C2C1=O (stereo not given)	none
O=C(c1cccc(C(F)(F)F)c1)C1CCCN(Cc2ccccc2O)C1 (stereo not given)	none
CCC1(C)OC(c2ccccc2)=C/C(=C/C=C2C(=O)NC(=O)NC2=O)O1 (stereo not given)	M1 ag 23.3
O=C(Oc1ccc([N+](=O)[O-])cc1)N1CCC(N2CCCCC2)CC1	CHRM1 antagonist 85.4
CCOC(=O)/C(CCCN(CC)CC)=N\O	CHRM1 antagonist 78.1
CN1CCCN(C(=O)COc2ccc(F)cc2Cl)CC1	none
C[C@](N)(CCP(=O)(O)O)C(=O)O	CHO-K1 Ca antag 24.7
CCN1/C(=C\C=C\C2=[N+](CC)c3ccccc3C2(C)C)C(C)(C)c2ccccc21	CHO-K1 Ca antag 94.4, CHRM1 antagonist 96.4, M1 ag 387.8, CHO-K1 Ca ag 313.2
CC(=O)O[C@H]1CC[C@@]2(C)[C@H](C1)C(=O)C[C@H]1[C@@H]3CC[C@@H]4[C@@H](CN5C[C@@H](C)CC[C@H]5[C@@]4(C)O)[C@@H]3C[C@@H]12	CHRM1 antagonist 99.9
N#CC(CCN1CCOCC1)(c1ccccc1)c1ccccc1	CHRM1 antagonist 41.5
CC(=NCc1cccnc1)c1c(O)n(-c2ccc(Cl)cc2)c(=O)[nH]c1=O	none
OC(c1ccccc1)(c1ccc(Cl)cc1)C1CN2CCC1CC2 (stereo not given)	CHRM1 antagonist 99.7
CN1CCC(OC(=O)C2c3ccccc3Oc3ccccc32)CC1	CHRM1 antagonist 98.8
c1ccc(C2CN3CCC2CC3)cc1 (stereo not given)	CHRM1 antagonist 41.2
CCC1(Oc2ccccc2)C(=O)NC(=O)NC1=O	none
CC(=O)Nc1ccc(OC(=O)N2CCCCC2)cc1	none
O=C1CC(c2cccnc2)=NN1c1ccc(Cl)cc1Cl	none
OCC[N+]12CCC(CC1)C(C(O)(c1ccccc1)c1ccccc1)C2 (stereo not given)	none
COc1c(C)cc(C(=O)C2CCCN(Cc3cccc(C)n3)C2)cc1C (stereo not given)	CHRM1 antagonist 32.9
O=C(C1CCN(c2nc3ccc(Br)cc3s2)CC1)N1CCC2(CC1)OCCO2	CHRM1 antagonist 59.3
CN(C)c1ccc(/C=C/c2cc[n+](C)c3ccccc23)cc1	CHRM1 antagonist 29.8!
CCc1ccc2nc(N3CCC(C(=O)N4CCC5(CC4)OCCO5)CC3)sc2c1	CHRM1 antagonist 40.6
OC(Cc1ccccc1)(c1ccccc1)C1CN2CCC1CC2 (stereo not given)	CHRM1 antagonist 98.2
COc1ccc2cc(C(=O)C3CCCN(C4CCOCC4)C3)ccc2c1 (stereo not given)	none
CCC(=NCCc1c[nH]c2ccccc12)c1c(O)n(C)c(=O)n(C)c1=O	CHO-K1 Ca antag 24.0, CHRM1 antagonist 26.1, CHO-K1 Ca ag 15.8
Cc1ccc2nc(N3CCC(C(=O)N4CCC5(CC4)OCCO5)CC3)sc2c1	none
CCCCCCC(Cl)(Cn1ccnc1)c1ccccc1 (stereo not given)	CHRM1 antagonist 33.0
C[C@H]1CC[C@@H]2N(C1)C[C@H]1[C@@H]3C[C@H]4[C@@H](CC(=O)[C@H]5C[C@@H](O)CC[C@@]54C)[C@@H]3CC[C@H]1[C@]2(C)O	CHRM1 antagonist 86.3
COC(=O)C1=C(c2c(C)noc2C)C[C@@H]2CC[C@H]1N2C(=O)NCc1ccco1	none
CCOC(=O)C1CCCN(c2ccc([N+](=O)[O-])c3nonc23)C1 (stereo not given)	CHO-K1 Ca antag 51.5, CHRM1 antagonist 70.1, M1 ag 297.9, CHO-K1 Ca ag 156.6
C=C1C2[C@H](OC(C)=O)[C@@H]3CC(=O)[C@]4(C)OC[C@@]3(C)[C@@]4(O)[C@@H](OC(C)=O)[C@H](OC(C)=O)[C@@]2(COC(=O)c2ccccc2)[C@@H](OC(C)=O)C[C@@H]1O (stereo not given in full)	none

Screening data: PubChem BioAssay, The Scripps Research Institute Molecular Screening Center
